The values below come from PubChem BioAssay (NCATS).

SMILES strings stand for the structures. Results filed as inconclusive are left out. A number with no mark means an inactive call. Activity calls are given as the source filed them. The call rests on the fitted dose curve; in most records, active means well fitted inhibition curve with a large enough effect; inconclusive means small, poorly fitted or top-dose-only effect; inactive means flat fitted curve, though single readings scatter.
On the % scale 0 is the no-effect control and ±100 the full control effect.

In the test the target is Glutathione peroxidase 1 (Homo sapiens) (UniProt P07203). In words: Primary qHTS Assay for Inhibitors of Recombinant Selenoprotein Glutathione Peroxidase 1 (GPX1) (AID 1845191). Further: nearly all actives have a fitted effect of over 65% in size. The note with it: recombinant GPX1, GR-coupled NADPH fluorescence, 15 min; series mostly up to 48.8 µM; activity, negative = inhibition: at the top concentration. An outline of the steps: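 NADPH consumption tracked by fluorescence at 340/450 nm between t=0 and t=15 min, room temperature. Final mix: 10 nM GPX1, 100 nM glutathione reductase, 1 mM GSH, 0.5 mM NADPH, 0.5 mM cumene hydroperoxide, 0.01% BSA; 30 min compound–enzyme preincubation.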
Glutathione peroxidase 1 (Homo sapiens), sequence (P07203 whole entry, looked up): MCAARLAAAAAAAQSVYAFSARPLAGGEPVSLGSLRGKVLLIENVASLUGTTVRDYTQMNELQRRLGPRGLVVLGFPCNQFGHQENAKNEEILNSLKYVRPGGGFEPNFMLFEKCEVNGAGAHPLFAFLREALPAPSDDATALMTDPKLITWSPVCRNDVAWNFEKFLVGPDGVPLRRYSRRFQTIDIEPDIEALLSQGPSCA
Background: In qHTS, concentration-response curves come from the screen itself.
Turning to `CC1(C)CC(=O)N(CCCCN2CCN(c3ncccn3)CC2)C(=O)C1`, the “activity, negative = inhibition” value was -1.7%.
`CC(CO[C@@H]1O[C@H](COC(=O)/C=C/c2ccc(O)c(O)c2)[C@@H](O)[C@H](O)[C@H]1O)C1(O)COC(=O)C1` (some centres not stated): the “activity, negative = inhibition” value was -6.97% [at 27.7 µM].
Still for that read-out and setting: to `CNC(=O)c1ccc2cc([C@@]3(O)CCn4cncc43)ccc2c1` belongs 0.23%.
As for `CCOC(=O)c1ccc(N(C)c2csc(-c3ccccc3)n2)cc1`, the “activity, negative = inhibition” value is -11.4%.
Consider `C=C1[C@@H]2CC[C@@]3(C)[C@H](c4ccoc4)OC(=O)C[C@]13O[C@H]1CC(=O)C(C)(C)[C@H](CC(=O)OC)[C@]12C`, for which the “activity, negative = inhibition” value is 3.1% [at 27.7 µM].
Take `Cc1coc2c1CC1OC1(C)CCC1OC1(C)C2` (configuration not stated): the result was inactive.
Turning to `CC12CCC3c4ccc(O)cc4CCC3C1CCC2OC1OC(C(=O)O)C(O)C(O)C1O` (configuration not stated), the result was inactive.
Consider `CCOc1ccc(-c2ccc(Cn3c(CC(C)(C)C(=O)O)c(SC(C)(C)C)c4cc(OCc5ccc(C)cn5)ccc43)cc2)cn1`, for which the Potency result is “inactive”.
In the case of `CC1=CC(=O)C[C@H]2[C@@H]1CC[C@@H](C)[C@]21CO[C@H](c2ccoc2)C1=O`, the “outcome” value is “inactive [at 27.7 µM]”.
On to `C/C=C(\C)C(=O)O[C@@H](C)[C@H]1CC[C@]2(O)C3CCC4C[C@@H](OC5CC(OC)C(OC6CC(OC)C(OC7CC(OC)C(OC8OC(C)C(OC9OC(CO)C(O)C(O)C9O)C(OC)C8O)C(C)O7)C(C)O6)C(C)O5)CC[C@]4(C)C3[C@H](O)[C@@H](O)[C@]12C` (some centres not stated), for which the outcome is “inactive [at 9.52 µM]”.
For `CC1(C)CCC(C)(C)c2cc([C@@H](O)C(=O)Nc3ccc(C(=O)O)cc3F)ccc21`, the outcome was inactive.
As to `CC(CCC1(O)OC2CC3C4CCC5CC(O[C@@H]6O[C@H](CO)[C@@H](O)[C@H](O)[C@H]6O[C@@H]6OC[C@@H](O)[C@H](O)[C@H]6O)C(O)CC5(C)C4CCC3(C)C2C1C)CO[C@@H]1O[C@H](CO)[C@@H](O)[C@H](O)[C@H]1O` (some centres not stated), the “outcome” value is “inactive [at 15.3 µM]”.
